Where a chain is given by its changes, count along the chain named. Whole data set: some 24,000 sequences, median “enrichment r” near 0.99, cut for the highest 2% near 3.7. Shown is part of a subset that was picked to be rich in the highest values.
T1: UNK ZnF1-3 (human, UniProt Q9C0B0 31-174)
T1 sequence: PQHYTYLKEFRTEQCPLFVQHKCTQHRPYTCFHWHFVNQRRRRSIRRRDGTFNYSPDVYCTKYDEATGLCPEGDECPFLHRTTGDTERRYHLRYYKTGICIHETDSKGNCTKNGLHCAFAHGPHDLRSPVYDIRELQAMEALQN

B1: chr11:88707168:88707169:-_ENSMUSG00000018428_ENSMUST00000018572|mus_mus|FALSE|FALSE (ssRNA)
RNA: GGGAGUUCUACAGUCCGACGAUCAAGGGGAAGAGCGAACGCAACUGGAUUGCCAUCUUGGAGUCAGUCGAUGUGAAGUAGCUACACCUGCUCCUGGGCGACCGUCUAGGCACUCAAUCCUCCCGCCACCGCCCCCUGGCCCCCCAACAGAGGAUUGAGCAUCA
B2: chr3:184044699:184044700:+_ENSG00000114867_ENST00000411531|hu_hu|motif|central (ssRNA)
RNA: GGGAGUUCUACAGUCCGACGAUCAUUAUCUGUGCUUUCUGUGGGUACCGCUUGUUGAAGGGCUGAGAAGCGAUUCAAAGUACGGGUAGCUGGGCGAGCAGCUUCUGAUGCUGCGUCUGAGGGCUUGGCUCCUGAGCCUCCGCUCAACAGAGGAUUGAGCAUCA
B3: chrX:77155053:77155054:+_ENSG00000131174_ENST00000481445|hu_hu|motif|central (ssRNA)
RNA: GGGAGUUCUACAGUCCGACGAUCCGAACUUGGAGACGAUUUAGUGCGCUUUUGACCAAGGGAAACAUCGUGAAGGUGAAGCGGGAACUGCGGCAAUACAGCUGCUGCUUUGGUGCCAAUUCGCUUCAGGUACCCUUGAAGUGACAACAGAGGAUUGAGCAUCA
B4: chr2:153237265:153237266:-_ENSMUSG00000061411_ENSMUST00000109784|mus_mus|mus_mus_mus_hu_False|18_28 (ssRNA)
RNA: GGGAGUUCUACAGUCCGACGAUCAAAAAAAAAAAAAAAAAAGUGUCCUUGUGCCCAAAGUCUCAGGUGCUUGGAGUGUGGCUAGAAACAGCUCUUUUGGAUCCCACCUCUUUCAGAAAACAGUGUAACCAACUGGUGAGGCAGCAACAGAGGAUUGAGCAUCA
B5: chr2:153237265:153237266:-_ENSMUSG00000061411_ENSMUST00000109784|mus_mus|mus_mus_mus_hu_False|18_18 (ssRNA)
RNA: B4 RNA with G115A
B6: chr2:153237265:153237266:-_ENSMUSG00000061411_ENSMUST00000109784|mus_mus|mus_mus_mus_hu_False|18_58 (ssRNA)
RNA: B4 RNA with U78C, G79A, G115A
B7: chr5:71490711:71490712:+_ENSG00000131711_ENST00000296755|hu_hu|motif|central (ssRNA)
RNA: GGGAGUUCUACAGUCCGACGAUCCACAGGAGUGGGCACCUGGCCAGUGAGAUCCUUUUGGGUGGCCAGUGGCUGCUUCAGAAAGUCGGGAUGUUUGAGCUUUUCCAACCCUUCCAGGAUGUUGUACUGGGUGCUGUUCCCAGGCAACAGAGGAUUGAGCAUCA
B8: chr2:153237265:153237266:-_ENSMUSG00000061411_ENSMUST00000109784|mus_mus|mus_mus_mus_hu_False|18_78 (ssRNA)
RNA: B4 RNA with G66A, G115A
B9: chr2:153237265:153237266:-_ENSMUSG00000061411_ENSMUST00000109784|mus_mus|mus_mus_mus_hu_False|1_18 (ssRNA)
RNA: B4 RNA with G115A, G137A, A138G, G140C, C141A, A142G
B10: chr11:46405157:46405158:+_ENSG00000110492_ENST00000395566|hu_hu|hu_hu_hu_mus_False|8_58 (ssRNA)
RNA: GGGAGUUCUACAGUCCGACGAUCCCCUCCCCACUUUGGGCACUUGGUGUGGGCGUGAGAGGACAGGCGUGAUUGACAAAGCUAACGGGAAGACAAAAGGCACUGGUGGGUUAUAUCUUGGGCCUGUGAGAGGGAGGGGCUCCGCAACAGAGGAUUGAGCAUCA
B11: 55264158_55264526_802_CDS_ENSMUSG00000022185_ENSMUST00000148754|mouse|control|control (ssRNA)
RNA: GGGAGUUCUACAGUCCGACGAUCGAUGGACCUCCGGGUUAAGGUAUCUCCUAAUGUUACUUUCUUUACUUCGUGCUCCACAGGUGGGGGCAAGGCAACCUCCACUGACACCUGGGGUGGCGCCGGCAGCUCGGCUUCAGGCUCCAACAGAGGAUUGAGCAUCA
B12: chrX:71549400:71549401:+_ENSMUSG00000019087_ENSMUST00000019231|mus_hu|mus_mus_mus_hu_False|18_48 (ssRNA)
RNA: GGGAGUUCUACAGUCCGACGAUCGCAGUAGGAAGAGGGAAGCUCUUCAGUCCAGUGCGCUGCAGGGUGGGAAAGCAACAACACGGAACCAAUACUCCCCUCAACCCCCCCACUGGCAUGUCACACAACAAUCUGGGUCAAAGACAACAGAGGAUUGAGCAUCA
B13: chr6:42636609:42636610:-_ENSMUSG00000036667_ENSMUST00000045054|mus_hu|FALSE|FALSE (ssRNA)
RNA: GGGAGUUCUACAGUCCGACGAUCGGCAUCAAUACAGUAAACCCCCAGGGAGUCUUUCACUUCUGGCUCAACCUUUGCAUCCACUCCAGAGCCCUCGAGGAUUUUGGCCAAAGGUGCCAGGGAUGGGUGUACACCAAUGGGAGCCAACAGAGGAUUGAGCAUCA
B14: chr2:153237265:153237266:-_ENSMUSG00000061411_ENSMUST00000109784|mus_mus|mus_mus_mus_hu_False|28_28 (ssRNA)
RNA: B4 RNA with A119C, C120A, G122A, U123A, G124U, U125G, A126U
B15: chr2:153237265:153237266:-_ENSMUSG00000061411_ENSMUST00000109784|mus_mus|mus_mus_mus_hu_False|1_1 (ssRNA)
RNA: GGGAGUUCUACAGUCCGACGAUCAAAAAAAAAAAAAAAAAAGUGUCCUUGUGCCCAAAGUCUCAGGUGCUUGGAGUGUGGCUAGAAACAGCUCUUUUGGAUCCCACCUCUUUCAAAAACAAAAUGUACCAACUGGUAGGCAGGCAACAGAGGAUUGAGCAUCA
B16: chr18:65376317:65376318:+_ENSMUSG00000024589_ENSMUST00000163516|mus_mus|motif|central (ssRNA)
RNA: GGGAGUUCUACAGUCCGACGAUCUGCUAUACCAACAGAAAACUAUCCCUUUCCUAGGAAACACUAGACAGGCUCAUGUCCGGACGCGGCAGCUGCUUCUCUGGCACACUGAAAACACUCUGGGGUGGAGUGUGCAUACACAGACAACAGAGGAUUGAGCAUCA
B17: chr2:153237265:153237266:-_ENSMUSG00000061411_ENSMUST00000109784|mus_mus|mus_mus_mus_hu_False|28_58 (ssRNA)
RNA: B15 RNA with U78C, G79A, A115G, A137G, G138A, C140G, A141C, G142A
B18: chr2:153237265:153237266:-_ENSMUSG00000061411_ENSMUST00000109784|mus_mus|mus_mus_mus_hu_False|58_58 (ssRNA)
RNA: B15 RNA with U78C, G79A, A137G, G138A, C140G, A141C, G142A
B19: 113287723_113287843_2736_3pUTR_ENSG00000114999_ENST00000233336|human|control|control (ssRNA)
RNA: GGGAGUUCUACAGUCCGACGAUCCCUUUUUCAUUGUAAGUUCUCACAUCUCAUCAUGUUCAAGGAGGCAUUGAUUUUCUCCUCUUUUGUAAAAGUCUCACCUGACUGCAGAAAUGUUUUCUUGAGCCAAGUAGAAAUGAGGAACAACAGAGGAUUGAGCAUCA
B20: chr2:153237265:153237266:-_ENSMUSG00000061411_ENSMUST00000109784|mus_hu|FALSE|FALSE (ssRNA)
RNA: B15 RNA with A137G, G138A, C140G, A141C, G142A
B21: chr2:153237265:153237266:-_ENSMUSG00000061411_ENSMUST00000109784|mus_mus|mus_mus_mus_hu_False|1_28 (ssRNA)
RNA: B15 RNA with A115G
B22: chr3:149686290:149686291:-_ENSG00000070087_ENST00000452853|perfect_dup|FALSE|FALSE (ssRNA)
RNA: GGGAGUUCUACAGUCCGACGAUCUCCAAGAGUCAAACCGUUGGUAAAGAAACCUUCCCGGUCUUUUCCUACAAUCAUAUCUAUUUCUACUGGCGUGAUGCUCUGGAAGACGCCCCCGGCCGUGGCUGCCCAGACGUAUUUGGCCAACAGAGGAUUGAGCAUCA

Target: T1, UNK ZnF1-3
Experiment: nsRBNS (natural sequence RNA bind-n-seq); RBNS binding buffer (assumed for nsRBNS): 25 mM Tris pH 7.5, 150 mM KCl, 3 mM MgCl2, 0.01% Triton X-100, 500 ug/ml BSA, 20 U/ml SUPERase-In, 4 C; UNK is unkempt and MSI1 is Musashi-1; names of the RNAs are library labels; protein concentration not given here; high values mean tight binding

First: B1
Second: B2
The binding signal of the first is higher: 1.08 enrichment R for the first, 0.754 enrichment R for the second.

Going from B3 to B4, the binding signal rises from 0.887 enrichment R to 3.55 enrichment R.

First: B5
Second: B6
The binding signal of the first is higher: 5.16 enrichment R for the first, 4.98 enrichment R for the second.

Going from B7 to B8, the binding signal rises from 1.1 enrichment R to 4.87 enrichment R.

Compared with B9, B10 is lower in binding signal: 6.33 enrichment R for the first, 3.13 enrichment R for the second.

Going from B11 to B12, the binding signal rises from 0.664 enrichment R to 1.29 enrichment R.

Compared with B13, B14 is higher in binding signal: 1.69 enrichment R for the first, 3.18 enrichment R for the second.

Going from B15 to B16, the binding signal falls from 6.8 enrichment R to 1.06 enrichment R.

First: B17
Second: B18
The binding signal of the first is lower: 3.57 enrichment R for the first, 4.5 enrichment R for the second.

Compared with B19, B20 is higher in binding signal: 0.859 enrichment R for the first, 6.49 enrichment R for the second.

Compared with B21, B22 is lower in binding signal: 3.93 enrichment R for the first, 0.967 enrichment R for the second.
